Laboratory results from PubChem BioAssay (NCATS).
Records with an inconclusive call do not appear. Unmarked numbers belong to inactive results. The source made the active and inactive calls. Calls follow the shape of the dose curve; as a rule, active = well fitted activation curve with a large enough effect; inconclusive = small, poorly fitted or top-dose-only effect; inactive = no such curve, though single readings can be large or run the other way.

Target: Rap guanine nucleotide exchange factor 4 (Homo sapiens) (UniProt Q8WZA2)
Assay: Confirmatory qHTS for agonist of cAMP-regulated guanine nucleotide exchange factor 4 (EPAC2) (AID 1645884);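 also: nucleotide exchange releases bodipy-GDP from Rap1 and this lowers its fluorescence; nearly all actives have a fitted effect of over 65% in size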
Details: EPAC2 GEF activity, Rap1B-BODIPY-GDP fluorescence; series mostly up to 154 µM; activation: at the top concentration
% is scaled to controls: 0 for no effect and ±100 for the full control effect; potency is read from the fitted curve at half-maximal effect.

Rap guanine nucleotide exchange factor 4 (Homo sapiens), sequence (Q8WZA2 whole entry, looked up): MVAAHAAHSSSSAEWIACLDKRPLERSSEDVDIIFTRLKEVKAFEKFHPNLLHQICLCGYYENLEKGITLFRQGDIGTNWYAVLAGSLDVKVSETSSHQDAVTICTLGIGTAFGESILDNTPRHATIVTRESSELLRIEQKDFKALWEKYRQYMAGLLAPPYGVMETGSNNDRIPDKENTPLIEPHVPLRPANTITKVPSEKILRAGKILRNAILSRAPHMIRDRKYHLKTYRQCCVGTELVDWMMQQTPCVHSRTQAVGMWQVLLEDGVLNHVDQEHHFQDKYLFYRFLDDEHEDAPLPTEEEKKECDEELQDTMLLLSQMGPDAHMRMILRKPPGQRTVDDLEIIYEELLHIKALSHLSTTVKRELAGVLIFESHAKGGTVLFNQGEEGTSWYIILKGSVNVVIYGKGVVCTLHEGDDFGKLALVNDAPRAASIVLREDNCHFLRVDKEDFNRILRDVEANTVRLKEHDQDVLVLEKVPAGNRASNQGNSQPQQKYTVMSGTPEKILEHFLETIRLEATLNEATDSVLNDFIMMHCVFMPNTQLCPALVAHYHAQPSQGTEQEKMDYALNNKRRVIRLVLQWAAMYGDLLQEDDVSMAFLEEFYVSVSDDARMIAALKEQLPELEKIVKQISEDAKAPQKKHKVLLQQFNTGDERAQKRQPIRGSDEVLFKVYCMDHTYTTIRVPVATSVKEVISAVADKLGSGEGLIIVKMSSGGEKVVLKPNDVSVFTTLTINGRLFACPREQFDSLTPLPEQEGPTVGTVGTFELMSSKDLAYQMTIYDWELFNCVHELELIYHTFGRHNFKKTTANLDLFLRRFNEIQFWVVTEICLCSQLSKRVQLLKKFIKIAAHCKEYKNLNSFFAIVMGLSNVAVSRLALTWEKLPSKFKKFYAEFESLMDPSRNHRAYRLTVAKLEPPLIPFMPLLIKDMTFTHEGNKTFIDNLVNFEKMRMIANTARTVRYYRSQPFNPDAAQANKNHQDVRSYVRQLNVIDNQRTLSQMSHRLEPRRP

Structure (SMILES) | activation | Potency
COC(=O)c1c(OC)cc2c(c1C)Oc1c(Cl)c(OC(C)=O)c(Cl)c(C)c1C(=O)O2 | 6.79% | –
N#C/C(=C\c1ccc(O)c(O)c1)C(=O)NCCCCc1ccccc1 | 0.786% | –
CC(=O)Oc1ccc2c(c1)CCC1C2CC[C@]2(C)C(OC(C)=O)CCC12 (stereo partly drawn) | 7.74% | –
COc1ccc2c(c1)OCc1c-2oc2cc(OC)ccc12 | 16% | –
O=c1cc(-c2ccc(O)c(O)c2)oc2cc(OC3OC(CO)C(O)C(O)C3O)cc(O)c12 (stereo not drawn) | -5.88% | –
Cc1ccccc1-c1ccc2ncnc(N(C)Cc3ccco3)c2c1 | 0.0311% | –
CC1=CC2C(CC1=O)C(C)=CCC2C(C)C (stereo not drawn) | 1.69% | –
CC(=O)Oc1ccc2c(c1C(C)C)CCC1C(C)(C)CCC[C@@]21C (stereo partly drawn) | 11.8% | –
COc1cc(C/C=C/c2ccccc2)c(OC)cc1O | -5.27% | –
COC(=O)CCCOc1ccc(Cl)cc1Cl | 13.2% | –
C#C[C@]1(OC(C)=O)CCC2C3CCC4=CC(=O)CCC4C3CC[C@]21C (stereo partly drawn) | 15.1% | –
COC(=O)c1c(OC)cc2c(c1C)Oc1c(Cl)c(O)c(Cl)c(C)c1C(=O)O2 | 0.928% | –
CCOC(=O)c1c(C)cc(OC)cc1O | -0.696% | –
COc1cccc(-c2cncnc2NCc2ccc(OC)cc2OC)c1 | 8.74% | –
CC1(C)[C@@H](O)CC[C@]2(C)C3C(=O)C=C4C5C[C@@](C)(C(=O)O)CC[C@]5(C)CC[C@@]4(C)[C@]3(C)CC[C@@H]12 (stereo partly drawn) | -4.98% | –
CN(Cc1ccco1)c1nc(-c2ccccc2Cl)nc2ccccc12 | 2.15% | –
COc1cc(-c2coc3cc(OCc4ccccc4)c(OC)c(O)c3c2=O)cc(O)c1OC | -2.61% | –
CC(=O)OC1CC2C(C)(C)CCC(=O)[C@@]2(C)C2CC[C@@]3(C)C(c4ccoc4)OC(=O)C4OC43[C@]12C (stereo partly drawn) | 1.64% | –
CC(=O)OC1CCC23CC1(C)CCC2C(C)(C)CC3OC(C)=O (stereo not drawn) | 0.919% | –

Structure (SMILES) | activation | Potency
O=C(c1cccc(F)c1)N1CCC[C@@]2(CCN(C(c3ccccc3)c3ccccc3)C2)C1 | 13.6% | –
COc1ccc2c(c1)[C@@]1(C)CCC[C@](C)(CO)C1CC2 (stereo partly drawn) | 6.99% | –
O=C(O)c1cc(O)c2c(c1)C(=O)c1cc(O)cc(O)c1C2=O | 12.4% | –
COc1ccc(-c2nc3cnc(Nc4cccc(OC)c4)nc3n(CCC#N)c2=O)cc1 | – | 70.6 µM (active)
COc1ccc2c(c1)OCC(Cc1ccc(OC)c(OC(C)=O)c1)C2=O (stereo not drawn) | 6.18% | –
CC(=O)OC1CC[C@]2(C)C(CC(OC(C)=O)[C@@]3(C)C4=CC(=O)OC(c5ccoc5)[C@]4(C)CCC23)C1(C)C (stereo partly drawn) | 7.36% | –
O=c1c(-c2ccccc2)coc2cc(O)cc(O)c12 | -5.4% | –
N[C@H](C(=O)O)C(O)C(O)C(O)CO (stereo partly drawn) | -1.9% | –
NCC1OC(n2cnc3c(=O)[nH]c(N)nc32)C(O)C1O (stereo not drawn) | 8.21% | –
COc1ccccc1CNc1ncnc2ccc(-c3cccnc3)cc12 | -2.91% | –
CC1(C)C(O)CC[C@]2(C)C1CC[C@@]1(C)C2C(=O)C=C2[C@@H]3C[C@@](C)(C(=O)O)CC[C@@]3(C)CCC21C (stereo partly drawn) | -2.1% | –
O=c1c(O)c(-c2ccc(O)c(O)c2)oc2c(OC3OC(CO)C(O)C(O)C3O)c(O)cc(O)c12 (stereo not drawn) | 2.9% | –
CC1(C)C=CC(=O)[C@]2(C)C1CC(=O)[C@]1(C)C2CC[C@@]2(C)C(c3ccoc3)OC(=O)C3OC321 (stereo partly drawn) | 15% | –
COc1c(-c2ccc(O)c(O)c2)oc2cc(O)cc(O)c2c1=O | 0% | –
O=C1CC[C@@]23/C=C/C(=O)NCCCCNCCCNC(=O)/C=C/c4ccc(c2c4)OC3C1 (stereo partly drawn) | 5.65% | –
COc1ccc2c(c1)OC/C(=C/c1ccc(O)c(O)c1)C2=O | -3.42% | –
Nc1nc2n[nH]nc2c(=O)[nH]1 | -0.0349% [at 271 µM, percent relative to cAMP agonist control] | –
CN(Cc1ccco1)c1nc(-c2cccc(C#N)c2)nc2ccccc12 | 19% | –
COc1ccc(C(=O)O)c(O)c1OC | 7.86% | –
